# Hit rate of the full screen: of about 66,000 compounds, about 960 (1.5%) showed an effect of 50% or more. Many of the other results were omitted from the sample, so strong results are more common in it than they were.
# System: Trypanosoma brucei
# Assay: Trypanosoma brucei 72 hour study
# Assay type: functional, organism-based
# Design: scale not given: in the data most compounds retested in dose-response had high values
smiles,measurement,setting,value
O=C(c1cc(=O)n(-c2ccccc2)[nH]1)N1CCOC(C(F)(F)F)C1 (stereo not drawn),Percent Effect,"30 µM, 30.03 µM",25.14%
Cc1ccc(CN(CCCn2ccnc2)Cc2c[nH]cn2)s1.O=C(O)CC(O)(CC(=O)O)C(=O)O,Percent Effect,"30.3 µM, […]",1.137%
Cc1ccc(C2COCCN2C(=O)c2cccc(N(C)C)c2)o1 (stereo not drawn),Percent Effect,"30 µM, 30.03 µM",50.27%
Cn1nc(C(=O)N2CCOCC2)c2c1CN(CC1CC1)C2.O=C(O)C(F)(F)F.O=C(O)C(F)(F)F,Percent Effect,"30.3 µM, […]",-90.45%
CC(=O)Nc1cc(CCC2CCN(C(=O)c3ccccn3)CC2)ccn1,Percent Effect,"30.3 µM, […]",-19.84%
CS(=O)(=O)c1ccc(-c2cnc(C3CCCN3)cn2)cc1.Cl (stereo not drawn),Percent Effect,"30.3 µM, […]",-27.05%
Cc1nc(NC(=O)C2CCCN(C(=O)C3CC3)C2)sc1C (stereo not drawn),Percent Effect,"30 µM, 30.03 µM",-11.09%
Cc1ccc(-c2nc(CNS(=O)(=O)N(C)C)[nH]c2-c2ccccn2)cc1,Percent Effect,"30 µM, 30.03 µM",-19.21%
O=C(O)C(F)(F)F.O=C(c1cscn1)N1CC[C@@H]2[C@@H]1CCN2CC1CCOC1 (stereo partly drawn),Percent Effect,"30.3 µM, […]",-46.23%
CCCc1cc(=O)[nH]c(-n2nc(C3CC3)cc2N)n1,Percent Effect,"30 µM, 30.03 µM",78.26%
NC(=O)NCC1CCCCN1C(=O)c1cc(F)cc(F)c1 (stereo not drawn),Percent Effect,"30.3 µM, […]",-17.02%
COc1cccc(C(=O)N2C[C@H]3CC[C@@H]2CN(Cc2cscn2)C3)c1,Percent Effect,"30 µM, 30.03 µM",-1.998%
Cc1nnc(N2CC[C@@H](OCC3CC3)[C@@H](Cc3ccccc3)C2)s1.O=C(O)C(F)(F)F,Percent Effect,"30.3 µM, […]",100.5%
Cn1c(CCN2CCN(CCc3ccccc3)CC2)nc2ccccc21,Percent Effect,"30 µM, 30.03 µM",-13.15%
CN(Cc1cccnc1)C1CC2(CCN(c3ccccn3)CC2)C1.O=C(O)C(F)(F)F.O=C(O)C(F)(F)F.O=C(O)C(F)(F)F,Percent Effect,"30 µM, 30.03 µM",54.5%
CN1CCc2c(C#N)c(NCc3cccnc3)n3cnnc3c2C1.Cl,Percent Effect,"30 µM, 30.03 µM",-8.696%
Cc1nc[nH]c1CN(Cc1ccccc1)C1CC(C)(C)NC(C)(C)C1.O=C(O)CC(O)(CC(=O)O)C(=O)O,Percent Effect,"30.3 µM, […]",9.969%
Cc1ccc(-c2cc(-c3c(C)nn(CCO)c3C)c(C#N)c(N)n2)cc1,Percent Effect,"30.3 µM, […]",33.48%
COc1ccc(C(=O)C2CCCN(c3cc(N)ncn3)C2)c(C)c1 (stereo not drawn),Percent Effect,"30.3 µM, […]",35.59%
O=C(O)C(F)(F)F.c1cncc(N2CCOCC3(CCCN(c4nncs4)C3)C2)c1 (stereo not drawn),Percent Effect,"30.3 µM, […]",1.277%
CC(C)Oc1ncc(C(=O)N2CCC(CC(N)=O)CC2)cc1Cl,Percent Effect,"30.3 µM, […]",-51.28%
COCCN1CCC2(CCCN(Cc3ccoc3)C2)C1=O.O=C(O)C(F)(F)F (stereo not drawn),Percent Effect,"30.3 µM, […]",-22.78%
COc1ccc(C)cc1CN(Cc1ncc(C)o1)C1CCN(C)C1 (stereo not drawn),Percent Effect,"30 µM, 30.03 µM",-50.91%
CCc1[nH]c2c(CNc3nccc(N)n3)cc(F)cc2c1C,Percent Effect,"30 µM, 30.03 µM",24.46%
Cc1nc(C)n(C2CCCN(C(=O)c3cscn3)C2)n1 (stereo not drawn),Percent Effect,"30.3 µM, […]",-21.61%
Cn1ncc2c(N3CC(N4CCCCC4)C3)nc(C3CCCC3)nc21,Percent Effect,"30 µM, 30.03 µM",-31.56%
c1cnc(N2CCC3(CCCN(CC4CCCCC4)C3)C2)cn1 (stereo not drawn),Percent Effect,"30.3 µM, […]",-7.519%
O=C(Cn1ccc2c(Cl)cccc21)N[C@@H](C(=O)O)c1ccccc1,Percent Effect,"30 µM, 30.03 µM",60.67%
CN(C)[C@@H]1CCN(C(=O)NC2CCCC2)[C@H]1Cc1cnn(C)c1.O=C(O)C(F)(F)F,Percent Effect,"30 µM, 30.03 µM",-1.718%
CCc1ccc(C(O)CN2CCN(c3cccc(OC)c3)CC2)cc1 (stereo not drawn),Percent Effect,"30 µM, 30.03 µM",-8.228%
CCn1cc(NC(=O)c2c(C)nn(C)c2C)c(C(N)=O)n1,Percent Effect,"30.3 µM, […]",53.08%
Cl.O=C(CCN1CCCC1)Nc1c2c(cc3c1CCC3)CCC2,Percent Effect,"30 µM, 30.03 µM",0.04304%
CN(C)CCN1CCCC12CCN(Cc1nccn1C)CC2.O=C(O)C(F)(F)F.O=C(O)C(F)(F)F.O=C(O)C(F)(F)F,Percent Effect,"30.3 µM, […]",-91.45%
Cn1cc(-c2csc(N3CCSCC3)n2)cn1,Percent Effect,"30 µM, 30.03 µM",-20.97%
Cl.c1cnc(Nc2cncc(C3CCCN3)n2)cn1 (stereo not drawn),Percent Effect,"30.3 µM, […]",99.3%
O=C(COC[C@@]12CCC[C@@H]1CN(C1CCCC1)C2)N1CCCC1.O=C(O)C(F)(F)F,Percent Effect,"30.3 µM, […]",-80.12%
CSc1ccc(CNC(c2ccccc2F)c2nccn2C)cc1.Cl (stereo not drawn),Percent Effect,10 µM,-81.16%
CN(C)C(=O)Cc1ccccc1NCc1cc(C#N)ccc1F,Percent Effect,"30.3 µM, […]",-2.182%
CN(C)C(=O)Cc1ccccc1NCc1cccc2cccnc12,Percent Effect,"30.3 µM, […]",4.964%
CN(C)C(=O)Cc1ccccc1NCc1cccc(F)c1F,Percent Effect,"30.3 µM, […]",97.11%
CN(C)CCNC(=O)c1sccc1N(C)S(=O)(=O)c1ccc(Cl)cc1,Percent Effect,"30 µM, 30.03 µM",-35.26%
COc1ccc(-c2cc(CN)ccc2F)c(OC)c1OC,Percent Effect,"30.3 µM, […]",-22.81%
COc1ccc(-c2ccccc2CCN)c(OC)c1OC,Percent Effect,"30 µM, 30.03 µM",106.1%
COc1ccc(-c2ccccc2CN)c(OC)c1,Percent Effect,"30 µM, 30.03 µM",-56.26%
CO[C@H]1CCN(Cc2ccoc2)C[C@@H]1Cc1ccccc1.O=C(O)C(F)(F)F,Percent Effect,"30.3 µM, […]",-12.49%
C[C@@H]1C[C@@H]2CCN(C(=O)c3ccncn3)C[C@H]2O1,Percent Effect,"30 µM, 30.03 µM",-27.33%
COc1cc(N2CCC3(CCCN(C(=O)c4cnccn4)C3)C2)ncn1.O=C(O)C(F)(F)F (stereo not drawn),Percent Effect,"30 µM, 30.03 µM",-22.02%
O=C(NCCN1CCOCC1)c1cc(-c2ccc3c(c2)CCO3)n[nH]1,Percent Effect,"30 µM, 30.03 µM",31.8%
O=C(NCCCN1CCOCC1)c1cc(-c2ccc3c(c2)CCO3)n[nH]1,Percent Effect,"30 µM, 30.03 µM",57.45%
O=C(NCCCO)c1cc(-c2ccc3c(c2)CCO3)n[nH]1,Percent Effect,"30 µM, 30.03 µM",-14.14%
O=C(NCc1nnc2n1CCCCC2)N(CC1CCOC1)C1CC1 (stereo not drawn),Percent Effect,"30 µM, 30.03 µM",-56.14%
CNc1cc2c(nn1)CCN(C(=O)c1cccc3c1OCCO3)C2,Percent Effect,10 µM,-31.25%
COc1cccc(CN2CCC(CO)(Cc3ccc(Cl)cc3)CC2)c1O,Percent Effect,"30.3 µM, […]",102.9%
OCC1(Cc2ccc(Cl)cc2)CCN(Cc2ccccc2O)CC1,Percent Effect,"30.3 µM, […]",-146.1%
COc1ccc(CN2CCC(CO)(Cc3ccc(Cl)cc3)CC2)c(O)c1,Percent Effect,"30.3 µM, […]",-63.01%
CC(C)CNC(=O)[C@H]1C[C@@H]2CN(C(=O)Nc3ccc(F)cc3)C[C@H]1O2,Percent Effect,"30 µM, 30.03 µM",-34.27%
O=C(O)C(F)(F)F.O=S(=O)(c1ccccc1)N1CCC2(CCCN2Cc2cccc(Cl)c2)C1 (stereo not drawn),Percent Effect,"30 µM, 30.03 µM",-34.57%
O=S(=O)(c1ccccc1)N1CCC2(CCCN2Cc2ccccc2Cl)C1 (stereo not drawn),Percent Effect,"30.3 µM, […]",33.63%
O=S(=O)(c1ccccc1)N1CCC2(CCCN2Cc2ccc(Cl)cc2)C1 (stereo not drawn),Percent Effect,"30.3 µM, […]",61.41%
CCS(=O)(=O)N1CCCC2(CCCN2Cc2cccc(F)c2)C1.O=C(O)C(F)(F)F (stereo not drawn),Percent Effect,"30 µM, 30.03 µM",-82.26%
O=S(=O)(c1ccccc1)N1CCC2(CCCN2Cc2cccc(F)c2)C1 (stereo not drawn),Percent Effect,"30.3 µM, […]",56.8%
O=C(O)C(F)(F)F.O=C(O)C(F)(F)F.O=S(=O)(c1ccccc1)N1CCC2(CCCN2Cc2cccnc2)C1 (stereo not drawn),Percent Effect,"30.3 µM, […]",-446.5%
O=C(C1CC1)N1CCC2(CCN2Cc2ccc(F)cc2)C1.O=C(O)C(F)(F)F (stereo not drawn),Percent Effect,"30.3 µM, […]",-12.66%
Cc1cccnc1CN1CC[C@H](Oc2cccc(F)c2)[C@@](C)(O)C1,Percent Effect,"30.3 µM, […]",-17.61%
O=C1CC(NS(=O)(=O)c2ccc(Br)cc2)CN1 (stereo not drawn),Percent Effect,"30 µM, 30.03 µM",-19.04%
CN(C(=O)CCc1ccncc1)C1CCCN(CCc2ccccc2)C1 (stereo not drawn),Percent Effect,"30 µM, 30.03 µM",2.42%
CC(C)C(=O)NCC(=O)N(C)C1CCCN(CCc2ccccc2)C1 (stereo not drawn),Percent Effect,"30.3 µM, […]",1.246%
CN(C(=O)CSc1ccccn1)C1CCCN(CCc2ccccc2)C1 (stereo not drawn),Percent Effect,"30 µM, 30.03 µM",106.3%
Cn1cc(C(=O)NC(Cn2cccn2)C(C)(C)C)cn1 (stereo not drawn),Percent Effect,"30.3 µM, […]",-4.857%
CCn1nccc1C(=O)NC(Cn1cccn1)C(C)(C)C (stereo not drawn),Percent Effect,"30.3 µM, […]",-6.087%
CC(C)(C)C(Cn1cccn1)NC(=O)c1ccco1 (stereo not drawn),Percent Effect,"30.3 µM, […]",101.2%
CC(CNC(=O)CCCn1cncn1)N1CCc2ccccc2C1 (stereo not drawn),Percent Effect,"30 µM, 30.03 µM",-32.01%
CCOC(=O)c1sc(NC(=O)CN(C)S(C)(=O)=O)c(C#N)c1C,Percent Effect,"30 µM, 30.03 µM",-8.874%
CCCC(=O)Nc1sc(C(=O)OCC)c(C)c1C#N,Percent Effect,"30 µM, 30.03 µM",19.97%
Cc1sc(NC(=O)CN(C)S(C)(=O)=O)c(C#N)c1C,Percent Effect,"30 µM, 30.03 µM",51.13%
Cl.O=C(Nc1nc2c(s1)CNCC2)NC1CCCC1,Percent Effect,"30 µM, 30.03 µM",-50.11%
Cl.NC(C(=O)N1CCSc2ccccc2C1)c1ccccc1 (stereo not drawn),Percent Effect,"30 µM, 30.03 µM",1.138%
Cc1nn2c(-c3snnc3C)nnc2s1,Percent Effect,"30 µM, 30.03 µM",-55.36%
COCCC(=O)N1CC2(CCN(Cc3cccc(Cl)c3)CC2)C1.O=C(O)C(F)(F)F,Percent Effect,"30 µM, 30.03 µM",-25.19%
Cc1nnc(N2CC[C@H]3C[C@@H](C(=O)N4CCCC4)O[C@H]3C2)s1.O=C(O)C(F)(F)F,Percent Effect,"30.3 µM, […]",-391.5%
O=C1NCc2ccc(NC(=O)C3CCCN3c3nccs3)cc21 (stereo not drawn),Percent Effect,"30 µM, 30.03 µM",23.55%
O=C(Nc1ccc(OC2CCCC2)cc1)C1CCCN1c1nccs1 (stereo not drawn),Percent Effect,"30.3 µM, […]",83.44%
O=C(Nc1cccc(F)c1)C1CCCN1c1nccs1 (stereo not drawn),Percent Effect,"30.3 µM, […]",1.599%
O=C(N1CCOCC1)[C@@]12CCO[C@@H]1CCN(CC1CCCC1)C2.O=C(O)C(F)(F)F,Percent Effect,"30 µM, 30.03 µM",-11.27%
CN(Cc1cccc(F)c1)C(=O)CS(=O)(=O)Cc1c(Cl)cccc1Cl,Percent Effect,"30.3 µM, […]",83.04%
Cc1ccccc1CS(=O)(=O)CC(=O)N(C)Cc1cccc(F)c1,Percent Effect,"30.3 µM, […]",-71.65%
CN(Cc1cccc(F)c1)C(=O)CS(=O)(=O)Cc1ccc(Cl)c(Cl)c1,Percent Effect,"30.3 µM, […]",45.42%
CCOc1nnc(CN(C)CC2CCCN2c2cccnn2)s1 (stereo not drawn),Percent Effect,"30 µM, 30.03 µM",2.197%
O=C(O)C(F)(F)F.O=C(O)C(F)(F)F.O=C(c1cnc2n1CCN(Cc1ccccc1)C2)N1CCCC1,Percent Effect,"30.3 µM, […]",-305.8%
COc1ccc(N2CCC(N3CCOC(C(F)(F)F)C3)CC2)cc1 (stereo not drawn),Percent Effect,"30 µM, 30.03 µM",-19.82%
CNC1CCN(C2CCN(c3ccc(-c4ccco4)cc3)CC2)CC1,Percent Effect,"30.3 µM, […]",100.1%
NC1CCN(C2CCN(c3ccc(-c4ccco4)cc3)CC2)CC1,Percent Effect,"30.3 µM, […]",-49.5%
O=C(O)c1ccccc1C1CCN(C2CCN(c3ccccc3)CC2)C1 (stereo not drawn),Percent Effect,"30.3 µM, […]",-16.4%
NCC1CCN(C2CCN(c3ccc(-c4ccco4)cc3)CC2)C1 (stereo not drawn),Percent Effect,"30.3 µM, […]",100.4%
CCc1cccc(N2CCC(NC(=O)c3ccco3)CC2)c1,Percent Effect,10 µM,-6.636%
same,Percent Effect,"30.3 µM, […]",-4.063%
Cn1cc(CN2CCc3onc(C(=O)N4CCCC4)c3C2)cn1.O=C(O)C(F)(F)F,Percent Effect,"30.3 µM, […]",-19.54%
O=C(c1cscn1)N1C[C@H]2CCC[C@@]2(COCc2ccccn2)C1,Percent Effect,"30.3 µM, […]",-7.729%
